Bioassay records as filed in PubChem.
The full list was thinned out, with hits kept by preference.
ERG-DNA inh = ERG Ets/DNA interaction inhibition | AID 624246 | Potency, µM (top dose mostly 76.9 µM), for inactives: at the highest dose FP activity, negative = inhibition, most hits filed as inhibitors | fluorescence polarization, His-ERG Ets domain / labelled DNA | 0.028% of 370,000 active | P11308; active = well fitted inhibition curve with a large enough effect in the polarisation, with a control signal flat; inconclusive = small, poorly fitted or top-dose-only effect, or effect the other way, or a change in a side signal; inactive = no such curve, though single readings can be large or run the other way; the % refers to the polarisation;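 note: polarization taken with two DNA probes labelled with fluorescein and Texas red; potency is the fitted concentration of half-maximal effect; % of control where 0% means no effect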
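His-tagged ERG Ets domain (1 uM in the protein solution; 300mM KCl, 50mM Tris-HCl, 1mM EDTA, 1mM DTT, pH 7.5) received compound, then a probe mix of 5 nM fluorescein-DNA and 100nM Texas-615-DNA. Fluorescence polarization was read for both dyes.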
TRb SRC2 PPI = inhibitors of human thyroid hormone receptor beta-SRC2 interaction | P10828 | TRbeta-SRC2 peptide binding, fluorescence polarization; receptor liganded with 1 µM T3 | Potency, µM (top dose mostly 106 µM), inactives show top-dose activity change, negative = inhibition, most hits filed as inhibitors | 0.065% of 280,000 active;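 note: potency is the fitted concentration of half-maximal effect; plate controls were bound peptide for no effect and peptide without receptor for full effect; nearly all actives have a fitted effect of over 50% in size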
Target sequence (P10828 whole entry, looked up): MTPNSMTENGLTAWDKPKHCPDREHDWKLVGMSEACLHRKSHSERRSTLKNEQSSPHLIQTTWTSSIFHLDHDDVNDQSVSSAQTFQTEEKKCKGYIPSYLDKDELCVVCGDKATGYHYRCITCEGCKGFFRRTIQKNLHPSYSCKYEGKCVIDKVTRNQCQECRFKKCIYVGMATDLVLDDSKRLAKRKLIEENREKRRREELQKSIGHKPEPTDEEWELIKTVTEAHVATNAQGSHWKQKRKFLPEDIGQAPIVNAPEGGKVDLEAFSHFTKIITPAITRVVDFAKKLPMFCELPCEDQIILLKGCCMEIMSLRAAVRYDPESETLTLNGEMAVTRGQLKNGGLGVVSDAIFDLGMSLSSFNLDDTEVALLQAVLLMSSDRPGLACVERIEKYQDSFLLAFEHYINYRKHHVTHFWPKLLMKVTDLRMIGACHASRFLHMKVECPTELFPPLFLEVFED
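TRb LBD 0.6 uM + Texas Red SRC2 peptide 20 nM, 1 uM T3, Tris buffer w/ 5% DMSO; compound pinned, 5 h RT; FP read ex 555/em 632; normalized to unbound and bound controls.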
CBFb-RUNX1 inh = CBF-beta/RUNX1 interaction disruption. Potency, µM (series often up to 59.8 µM), for inactives: top-dose activity, negative = inhibition, usual class: inhibitors. AlphaScreen CBFb-His/RUNX1-biotin binding, biochemical. 230,000 tested, under 10 active. AID 1477; note: % of control where 0% means no effect
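Compounds were screened at multiple concentrations against a preformed CBF-beta(His)/RUNX1(biotin) complex (30 nM of each) for 15 min at room temperature, followed by 90 min with nickel and streptavidin beads and AlphaScreen reading.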
GoLoco inh red = inhibitors of human Gai1-RGS12 GoLoco interaction (red fluorophore); Gai1:RGS12 GoLoco peptide FP, rhodamine, 10 min; Potency, µM (series often up to 61.6 µM), for the others: at the highest dose activity, negative = inhibition, most hits filed as inhibitors; P63096; 0.44% of 230,000 active; active = well fitted inhibition curve with a large enough effect, not every such curve was filed as active; inactive = no such curve, though single readings can be large or run the other way; note: potency is the fitted concentration of half-maximal effect; % is set by controls: 0 for no effect and ±100 for the full control effect; nearly all actives have a fitted effect of over 30% in size
TR SRC2 fluor cs = alters Texas Red total fluorescence, flagging assay interference | 0.29% of 280,000 active | Potency, µM (top dose mostly 106 µM), without a hit: at the highest dose fluorescence change, negative = quenching | TRb/SRC2 Texas Red total fluorescence interference | AID 1479; active = well fitted curve in either direction with a large enough effect; inconclusive = small, poorly fitted or top-dose-only effect; note: potency is the fitted concentration of half-maximal effect; % is set by controls: 0 for no effect and ±100 for the full control effect
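Human TRb ligand-binding domain at 0.6 uM with 20 nM Texas Red SRC2 peptide in Tris buffer containing 1 uM T3 and 5% DMSO, incubated with compound 5 h at ambient temperature. Total fluorescence (555/632 nm) calculated as parallel + 2 × perpendicular.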
Starred values were filed as active, the others as inactive; ? = inconclusive; . = no result given; ! = not active in a repeat; [ ] = another dose, or the depositor's remark. Unless noted, calls come from the whole dose curve; as a rule, active = well fitted curve in the direction sought with a large enough effect; inconclusive = small, poorly fitted or top-dose-only effect, or another doubt; inactive = no such curve, though single readings can be large; an effect the other way counts as inactive or inconclusive.

SMILES | ERG-DNA inh | TRb SRC2 PPI | CBFb-RUNX1 inh | GoLoco inh red | TR SRC2 fluor cs
CCN(CC)S(=O)(=O)c1cccc(N=NC2=C(O)CCCC2=O)c1 | -12.4% | 39.8µM* | -7.5% | 2.8% | ?
O=c1n(Cc2ccccc2)nc2n1-c1ccccc1OC2 | -1.2% | -3.2% | . | . | 10µM*[quencher]
Nc1sc2c(c1C(=O)c1ccc(Cl)cc1)CCCC2 | . | -4.5% | -6.9% | . | 0.0%
O=S(=O)(Nc1ccc(-c2ccc(N3CCCC3)nn2)cc1)c1cccc(C(F)(F)F)c1 | 0.5% | -8.3% | . | . | 708µM*[quencher]
CCC(C)NC(=O)CCCN1C(=O)CCn2nc(-c3cccn3C)cc21 (centres undefined) | 0.9% | 1.9% | . | . | -2.3%
CCCCn1cc(S(=O)(=O)c2ccc(CC)cc2)c(=O)c2cc(F)c(N3CCCC(C)C3)cc21 (centres undefined) | 4.2% | -26.9% | . | . | 89.1µM*[quencher]
CSc1nc(=S)cc(C)[nH]1 | 1.3% | 3.7% | 5.9% | 5.62µM* | 1.0%
Cn1c(=O)cc2c3c(c(N4CCCCC4)ccc31)C(=O)c1ccccc1-2 | ? | ? | ? | 15.8µM* | ?
CCn1c(C(=O)N2CCC(C(=O)NCc3ccc(OC)cc3)CC2)cc2sccc21 | 3.8% | . | . | . | .
O=C1SC(Nc2ccc(Cl)cc2)C(=O)N1Cc1ccccc1 (centres undefined) | -10.7% | -15.0% | . | . | 0.0032µM*[quencher]
CCOC(=O)c1c(CSc2ccccc2)n(C)c2cc(Br)c(O)c(CN(C)C)c12 | -16.2% | 7.1% | -11.0% | 22.4µM* | 1.3%
c1ccc(-c2csc3ncnc(N4CCN(Cc5ccc6c(c5)OCO6)CC4)c23)cc1 | -4.8% | . | . | . | .
CC[n+]1c(C)sc2c(C)cc(C)cc21 | -8.0% | 2.3% | 12.2% | 2.51µM* | -1.0%
Cc1ccc(CNC(=O)Cn2c(=O)cc(C)c3c(C)nn(-c4cccc(F)c4)c32)cc1 | 0.3% | -0.8% | . | . | 2.7%
COc1cc(OC)cc(C(=O)NC(=S)NNC(=O)Cc2cccs2)c1 | 13.7% | ? | -24.7% | -4.8% | 0.316µM*[quencher]
CSc1nsc(/C=C/Nc2ccc(O)cc2C)c1C#N | 8.91µM* | 44.7µM* | ? | -49.0% | 50.1µM*[fluorescent]
Cc1ccc2occ(/C=N/NC(N)=S)c(=O)c2c1 | -9.4% | -12.8% | -1.4% | 5.4% | 0.355µM*[quencher]
COc1ccc(NC(=O)c2c(NCc3ccc(C)o3)sc3c2CCCCC3)c(OC)c1 | 0.2% | -25.2% | . | . | 112µM*[quencher]
O=c1c2oc3ccccc3c2n(Cc2ccccc2F)c(=O)n1Cc1ccco1 | 1.9% | 3.9% | . | . | -0.9%
NC(=O)c1ccsc1N | . | -4.0%[53 µM] | 4.2% | 20µM* | -0.4%[53 µM]
Cc1ccc(NC(=O)CN2C(=O)c3cccnc3Oc3ccc(Cl)cc32)cc1 | 0.0% | -14.9% | . | . | 17.8µM*[quencher]
COc1cc(-c2cc(OC)c3c(C)oc(C)c3c(=O)c2)ccc1OC(=O)c1cccc(Cl)c1 | 2.2% | ? | . | . | 501µM*[quencher]
COc1ccc(C(=O)NCc2nnc(SCC(=O)Nc3ccccc3)n2-c2ccc(F)cc2)cc1 | -5.5% | 0.7% | . | . | -6.0%
COCCn1c(SCCCC(=O)c2ccc(Br)cc2)nnc1-c1ccncc1 | 2.0% | -4.9% | -0.1% | -9.9% | 0.4%
O=[N+]([O-])c1ccc(N2CCN(C(=S)c3cccc([N+](=O)[O-])c3)CC2)cc1 | -4.2% | 4.0% | -5.4% | 12.6µM* | -0.2%
SMILES | ERG-DNA inh | TRb SRC2 PPI | CBFb-RUNX1 inh | GoLoco inh red | TR SRC2 fluor cs
O=C(/C=C/c1ccc(Cl)cc1)OCC(=O)c1ccc[nH]1 | 6.9% | . | . | . | .
COc1cc(Cl)c(NC(=O)c2cc(S(=O)(=O)N3CCCCC3)c[nH]2)c(OC)c1 | -3.7% | -6.9% | . | . | 20µM*[quencher]
CN(C)Cc1cc(O)c(O)c(CN(C)C)c1 | . | . | . | -34.6%[14.2 µM] | .
CCn1c(CSc2nnc3ccccn23)nc2cc(C(=O)O)ccc21 | ? | 7.94µM* | 0.5% | 4.47µM* | 39.8µM*[fluorescent]
Cc1cc2c(cc1NS(=O)(=O)c1ccc(Br)cc1)n(C)c(=O)c(=O)n2C | 9.4% | -20.6% | . | . | 2239µM*[quencher]
O=C1c2ccc(O)c(O)c2C(=O)c2c(O)ccc(O)c21 | . | 25.1µM* | . | -25.3% | 44.7µM*[fluorescent]
